Results from PubChem BioAssay AID1458 (National Center for Advancing Translational Sciences (NCATS), 2008).
The whole screen tested about 210,000 compounds, of which about 5,900 (2.8%) were called active. Inconclusive results (about 5%) are left out. The list comes from a sample in which actives are over-represented; it also holds similar structures and randomly drawn compounds. Unmarked numbers belong to inactive results. Calls come from the whole dose curve; as a rule, active = well fitted activation curve with a large enough effect; inconclusive = small, poorly fitted or top-dose-only effect; inactive = no such curve, though single readings can be large or run the other way.

assay: qHTS Assay for Enhancers of SMN2 Splice Variant Expression; conditions: HEK293 SMN2-luciferase splicing reporter, luminescence, 30-36 h; series mostly up to 46.1 µM; activity change, positive = activation: at the top concentration; note: nearly all actives have a fitted effect of over 55% in size; for activity change, positive = activation: % of control where 0% means no effect
How it was run: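 HEK293 cells carry an SMN2 minigene-luciferase reporter in which exon 7 inclusion puts luciferase in frame. Cells were seeded at 2000 cells/well, attached for 10-12 hours, then exposed to compounds for 30-36 hours at 37C before ONE-Glo luminescence.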
Potency is the fitted concentration of half-maximal effect.

SMILES	activity change, positive = activation	Potency
Cc1nn(-c2ccc([N+](=O)[O-])cc2)c(N)c1-c1ccccc1		10 µM (active)
COc1c2c(cc3occ(-c4ccc5c(c4)OCO5)c(=O)c13)OC(C)(C)C=C2		6.31 µM (active)
COc1ccc(-n2ncc3c(N4CCCc5ccccc54)ncnc32)cc1	-16.2%	
COc1cccc(C(=O)Nc2ccc(NC(=O)c3ccco3)cn2)c1	-2.24%	
C=C1O[C@@](CO)(n2cnc3c(N)ncnc32)[C@H](O)[C@@H]1O	-7.24%	
O=C(COc1ccccc1)N1CCc2ccccc2C1	3.79%	
O=C(c1ccc(F)cc1)N1CCCC(c2nc(-c3cccs3)no2)C1 (stereo unspecified)	-20.6%	
Cc1ccc(C(=O)OCc2nc(N)nc(Nc3ccccc3C)n2)cc1	-27.6%	
Cc1nn(-c2ccccc2)c2c1C(c1cccc([N+](=O)[O-])c1)N(c1ccccc1)C(=O)N2 (stereo unspecified)	24.3%	
CCOCCCNC(=O)c1c(NC(=O)Cc2coc3c(C)c(C)ccc23)sc2c1CCC2	1.11%	
O=C(c1cc(-c2ccc(F)cc2)on1)N1CCN(c2ccc(F)cc2)CC1	3.16%	
O=C(NCc1cccnc1)c1cccc(-c2cc3ccccc3oc2=O)c1	-47.8%	
Cc1ccc2oc(=O)c3cnn(CC(=O)NCc4ccccc4Cl)c3c2c1	-0.578%	
Cc1ccccc1C(=O)Nc1sc2c(c1C(=O)N1CCC(C)CC1)CCCC2	-1.84%	
COc1ccc(CNC(=O)Cn2nnc(-c3ccccc3F)n2)cc1	1.17%	
O=C(c1cccs1)N1CCC(c2nc3ccccc3s2)CC1	-20.4%	
CCOc1cc(C)c(Cl)cc1S(=O)(=O)n1nnc2ccccc21		17.8 µM (active)
COc1ccc(NC(=O)CSC2=Nc3ccccc3C3=NC(CC(=O)NCc4ccccc4OC)C(=O)N23)cc1Cl (stereo unspecified)	7.19%	
COc1cccc(NC(=O)CC2C(=O)NCCN2C(=S)Nc2ccc(F)cc2)c1 (stereo unspecified)	-6.38%	
Cc1ccc(CNC(=O)C2CCN(S(=O)(=O)c3ccc4nc5c(c(C(=O)O)c4c3)CC(C)CC5)CC2)cc1 (stereo unspecified)	4.28%	
CCOC(=O)C(Cc1ccccc1)NC(=O)CCc1c(C)nc2c(c(C)nn2-c2ccc(C)c(C)c2)c1C (stereo unspecified)	1.02%	
Cc1cccc(NC(=O)c2ccccc2NC(=O)C(C)(C)C)n1	-6.31%	
Cc1ccccc1OCC(=O)Nc1c(C(=O)Nc2ccccc2F)oc2ccccc12	13.5%	
CCC(=O)Nc1sc(C(=O)Nc2ccccc2)c(C)c1C(=O)OC		3.55 µM (active)
COc1ccc(C(=O)CSc2nnc(-c3ccco3)o2)cc1	0.989%	
O=C(NCc1ccccc1)c1cc(-c2cccc(Cl)c2)on1	0.862%	

SMILES	activity change, positive = activation	Potency
COc1ccc(NC(=O)C2CCCN(S(=O)(=O)c3c(C)[nH]c(=O)[nH]c3=O)C2)c(OC)c1 (stereo unspecified)	7.41%	
Cn1c(=NC(=O)c2cnccn2)sc2ccccc21		12.6 µM (active)
O=C(NCCCN1CCN(c2cccc(Cl)c2)CC1)c1nnc(Cc2ccc(F)cc2Cl)o1	-27.3%	
O=C(Nc1nnc(CCc2ccccc2)s1)C1CCCO1 (stereo unspecified)	49.4%	
N#Cc1c(NC(=O)C2CCCO2)sc2c1CCCCC2 (stereo unspecified)		6.31 µM (active)
c1ccc(-c2[nH]ncc2-c2nc3ccccc3[nH]2)cc1	23.7%	
Nc1ncc(-c2cc3ccccc3oc2=O)s1		15.8 µM (active)
COc1ccc(C(=O)Nc2ccc(S(=O)(=O)NC(C)C)cc2)cc1	-6.41%	
CCOC(=O)c1c(NC(=O)Cc2coc3ccc(CC)cc23)sc2c1CCC2	-0.233%	
CN(C)S(=O)(=O)c1ccc2oc(SCC(=O)Nc3ccccc3F)nc2c1		11.2 µM (active)
Cc1ccc(N2CC(c3nnc(Cc4ccccc4Cl)o3)CC2=O)cc1 (stereo unspecified)	9.41%	
COc1ccccc1-c1nnc(SCC(=O)Nc2cc(C)on2)o1	-3.86%	
CCC(=O)Nc1cccc(NC(=O)c2cccnc2)c1	-15.2%	
CSc1ccc(/C=N\NC(=O)COc2ccc(Cl)cc2Br)cc1	-16.2%	
CCN(CC)C(=O)CSc1ncnc2c1cnn2-c1ccccc1	27.2%	
CCOc1ccc(C(=O)c2cn(Cc3ccc(F)cc3)c3ccc(F)cc3c2=O)cc1	-2.97%	
Cn1cc([N+](=O)[O-])c(C(=O)Nc2cnn(Cc3ccc(F)cc3)c2)n1	-2.65%	
Cc1ccc(C)c(Nc2nnc(-c3ccc(C)c(S(=O)(=O)N4CCCCC4)c3)c3ccccc23)c1	-14.7%	
Cc1ccc(Cn2c(CCCNC(=O)C3CCCCC3)nc3ccccc32)cc1	-19.1%	
Brc1ccc(-c2noc(-c3ccccc3)n2)o1		11.2 µM (active)
Cn1c(=O)c2c(nc(Oc3ccc(C#N)cc3)n2Cc2ccc(Cl)cc2Cl)n(C)c1=O	-11.5%	
CCn1cc(C(=O)N2CCN(c3cc(C)ccc3C)CC2)c(=O)c2cc(S(=O)(=O)N(C)C3CCCCC3)ccc21	-12.9%	
Cc1cc(C(=O)OCC(=O)Nc2nnc(C(C)C)s2)c2ccccc2n1	10.4% [at 1.84 µM]	
CCc1ccccc1NC(=O)c1cc(-c2ccc3c(c2)OCO3)on1	2.35%	
Cc1nc(NC(=O)C2CCCCC2)sc1C		20 µM (active)
CSCCC(NS(=O)(=O)c1ccc2c(c1)oc(=O)n2C)C(=O)NCc1ccccc1 (stereo unspecified)	-3.7%	

SMILES	activity change, positive = activation	Potency
C=CC(C1=CC(=O)C=CC1=O)c1ccc(O)cc1 (stereo unspecified)	3.3%	
O=c1c2ccccc2nc(N/N=C/c2ccccc2)n1O	24.9%	
CC(=O)OC(C(=O)NC1CCCCC1)c1ccccc1 (stereo unspecified)	8.55%	
CCOC(=O)c1cc2c(=O)n3ccccc3nc2n(CCCOC)c1=NC(=O)C(C)(C)Oc1ccc(Cl)cc1	9.26%	
COC(=O)c1cn(CC(=O)NCc2cccs2)c2ccccc12		22.4 µM (active)
Cc1ccc(NC(=O)Nc2sc3nc4n(c(=O)c3c2C)CCC(C)CC4)c(Cl)c1 (stereo unspecified)	6.1%	
COc1ccc(C/C(C)=N/NC(=O)c2cc(C)oc2C)cc1	-0.732%	
O=[N+]([O-])c1cc(Br)c(O)c(/C=N/Nc2nc3ccccc3s2)c1	-60.1%	
Cn1c2ccccc2c(=O)c2c(=O)n(Cc3ccco3)c(COc3ccccc3)nc21		35.5 µM (active)
COC(=O)c1ccc(CN2CCC(CO)(Cc3ccc(OC)cc3)CC2)cc1	-21.1%	
CC(C)C(=O)Nc1cccc(C(=O)Nc2ccc3c(c2)OCO3)c1		15.8 µM (active)
O=C1NC(Nc2nc3ccccc3s2)(C(F)(F)F)C(=O)N1C1CCCCC1 (stereo unspecified)	9.35%	
C/C(=N\Nc1ncc(Cl)cc1Cl)c1cccs1		11.2 µM (active)
CCOC(=O)c1cc2c(=O)n3ccccc3nc2n(CC2CCCO2)c1=NC(=O)c1ccccc1Br (stereo unspecified)	3.82%	
COc1ccccc1C(=O)Nc1c(C(=O)N(C)Cc2ccccc2)sc2nc(C)c(Cl)c(C)c12	-27.4%	
COc1ccc(NS(=O)(=O)c2ccc(NC(=S)NC(=O)CC(C)C)cc2)cc1	2.37%	
COc1ccc2[nH]c(=O)c(-c3noc(-c4ccc(F)cc4)n3)cc2c1	17%	
Cc1ccc(S(=O)(=O)Nc2ccccc2CNc2c(C)n(C)n(-c3ccccc3)c2=O)cc1	-10.8%	
COc1ccc2c(c1)CCc1c(C(=O)N3CCCC3)noc1-2		17.8 µM (active)
COc1cc(OC)c(NC(=O)c2c3c(nn2C)-c2ccccc2SC3)cc1Cl	-7.27%	
COc1ccc(N2CCN(C(=O)c3cn(C)c4ccc(S(=O)(=O)N5CCOCC5)cc4c3=O)CC2)cc1	-4.72%	
N#Cc1ccc(OCc2nnc(-c3ccc([N+](=O)[O-])cc3)o2)cc1	7.74%	
Cc1ccn2c(Nc3ccc4c(c3)OCCO4)c(-c3ccc(C)s3)nc2c1	17.7%	
Cc1cc(N2CCCC2)n2nc(C)c(-c3ccccc3)c2n1		11.2 µM (active)
CCNc1nc(-c2cc3ccccc3o2)cs1		3.16 µM (active)
COc1ccc(CNc2nc(-c3ccc(Cl)cc3)nn2C(=O)c2ccccc2)cc1	5.14%	

SMILES	activity change, positive = activation	Potency
Cc1ccc(-n2c(C)cc(C(=O)CSc3nnc4ccccn34)c2C)cc1		2.24 µM (active)
COc1ccc(NC(=O)CSc2nc(C)cs2)cc1	9.16%	
CCCN1CCN(CCCNC(=O)CN2C(=O)COc3ccccc32)CC1	1.45%	
Cc1ccc(S(=O)(=O)NCCN2CCOCC2)cc1C	38.2%	
CCOC(=O)c1ccc(NC(=O)CC2C(=O)N(c3cccc(OC)c3)C(=O)N2C2CCCCC2)cc1 (stereo unspecified)	1.93%	
O=C(/C=C\c1ccc2c(c1)OCO2)NC1(C(=O)Nc2ccc3c(c2)OCCO3)CCCCC1	3.51%	
COc1ccc(CCNc2nc(-c3cccc(NC(C)=O)c3)cs2)cc1OC	-26.4%	
O=C(Nc1cccc([N+](=O)[O-])c1)c1ccc2c(c1)OCO2	29.6%	
Cc1ccccc1Nc1nc(N)nc(CSc2ccccc2)n1		14.1 µM (active)
O=C(Cn1nc(C(F)(F)F)c2c1CCC2)NCc1ccc(F)cc1	-17.5%	
CCCSc1ncc(Cl)c(C(=O)Nc2sc3c(c2C(=O)NCCOC)CCCC3)n1	-0.192%	
CCN(CC)CCNC(=O)c1cc2c(=O)oc3ccc(C)cc3c2s1	-6.23%	
CCOC(=O)/C(C#N)=C/c1ccc(OCC(=O)Nc2ccccc2)c(OC)c1	22%	
Cn1c(=O)nc2n(-c3ccc(Br)cc3)c3cccc(Cl)c3cc-2c1=O	9.55%	
CC(C)[C@@H]1NC(=O)[C@H](Cc2ccccc2)NC(=O)[C@@H](CC(=O)O)NC(=O)CNC(=O)[C@H](CCCNC(=N)N)NC1=O	-22.6%	
O=C(CCn1c(=O)c2ccccc2n(Cc2ccc(Cl)cc2)c1=O)NCc1ccc2c(c1)OCO2	10.9%	
O=C(CCSc1ccccc1)N1CCN(c2ccccc2F)CC1		11.2 µM (active)
Cn1c(=O)c2sccc2n2c(CCC(=O)NCc3ccccc3Cl)nnc12	1.76%	
O=C(CN1C(=O)COc2ccccc21)Nc1ccc(F)cc1	6.4%	
CCN(CC)c1ccc(C2C(C(N)=O)=C(C)Nc3nc(SCc4ccccc4)nn32)cc1 (stereo unspecified)	7.44%	
CCCn1c(NCc2ccc(N(CC)CC)cc2)nc2ccccc21	-50.8%	
COc1ccccc1CNC(=O)CCn1c(=O)c2ccccc2n(CC(=O)Nc2cccc(Cl)c2)c1=O	1.83%	
COc1ccccc1CNc1nc2ccc(Cl)cc2n2cnnc12	-0.672%	
